Results published in the supplement of paper PMC10849652.
The full data set covers some 7,900 targets. This sample favours those with a hit. About 0.6% of all pairs of compound and target were hits.

What was measured:
Test in all cases: log2 fold change, soluble protein after heating vs DMSO (PISA); higher = thermal stabilisation; K562 cells, 10 uM, 30 min; active = over 0.2 and 3.5 SD of the protein, either way, in both replicates (recomputed)
[1] = compound: CC1=C2C(=CC=C1)N=C(N(C2=O)C3=CC=CC=C3C)CN4C=NC5=C(N=CN=C54)N
Summary of the method: (§1)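 K562 cells (2×10^6 cells/mL) were treated with 10 μM compound for 30 min, and aliquots were heated for 3 min over 48°C-58°C. Pooled aliquots were extracted in PBS with 0.5% NP-40 at 4°C, and the supernatant after 21,000xg for 90 min was measured by TMTpro 16plex LC-MS/MS with channel sums equalised. Reported thermal stability, relative to control samples and from duplicates, is a log2 fold change.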

[2] = compound: Cc1sc2c(c1C)C(c1ccc(Cl)cc1)=N[C@@H](CC(=O)OC(C)(C)C)c1nnc(C)n1-2
Summary of the method: as §1

[3] = compound: CC1=C(SC2=C1C(=N[C@H](C3=NN=C(N32)C)CC(=O)N)C4=CC=C(C=C4)Cl)C
Summary of the method: as §1

[4] = compound: c1ccc([C@@H]2C[C@H]2NC2CCNCC2)cc1
Summary of the method: as §1

[5] = compound: C1=CC=C(C=C1)[C@H](COC2=CC3=C(C=C2)NC(=O)N3)NC(=O)C4=CC=CN(C4=O)CC5=CC(=C(C=C5)F)F
Summary of the method: as §1

Measured: log2 fold change

TC2N (UniProt Q8N9U0)
inactive: [1] 0.053 | [2] 0.08

TCOF1 isoform 3 (UniProt Q13428)
inactive: [2] -0.093

SLC39A1 (UniProt Q9NY26)
inactive: [3] -0.156 | [4] 0.053

SPG11 (UniProt Q96JI7)
inactive: [5] 0.095 | [3] 0.05 | [1] 0.444 | [2] 0.24 | [4] 0.083

SLC35B4 (UniProt Q969S0)
UniProt Q969S0, sequence (Q969S0 whole entry, looked up): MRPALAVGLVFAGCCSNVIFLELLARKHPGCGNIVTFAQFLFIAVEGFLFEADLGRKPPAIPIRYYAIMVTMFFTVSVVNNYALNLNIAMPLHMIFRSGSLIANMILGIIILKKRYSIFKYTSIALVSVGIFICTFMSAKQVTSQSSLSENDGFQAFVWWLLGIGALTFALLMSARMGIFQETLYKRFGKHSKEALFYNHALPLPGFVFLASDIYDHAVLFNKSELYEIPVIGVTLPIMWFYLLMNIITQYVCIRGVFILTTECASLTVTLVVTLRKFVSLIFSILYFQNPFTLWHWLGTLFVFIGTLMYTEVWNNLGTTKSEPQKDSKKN
inactive: [5] 0.061 | [1] -0.069 | [2] -0.137

SRRM2 (UniProt Q9UQ35)
UniProt Q9UQ35, sequence (Q9UQ35 whole entry, looked up): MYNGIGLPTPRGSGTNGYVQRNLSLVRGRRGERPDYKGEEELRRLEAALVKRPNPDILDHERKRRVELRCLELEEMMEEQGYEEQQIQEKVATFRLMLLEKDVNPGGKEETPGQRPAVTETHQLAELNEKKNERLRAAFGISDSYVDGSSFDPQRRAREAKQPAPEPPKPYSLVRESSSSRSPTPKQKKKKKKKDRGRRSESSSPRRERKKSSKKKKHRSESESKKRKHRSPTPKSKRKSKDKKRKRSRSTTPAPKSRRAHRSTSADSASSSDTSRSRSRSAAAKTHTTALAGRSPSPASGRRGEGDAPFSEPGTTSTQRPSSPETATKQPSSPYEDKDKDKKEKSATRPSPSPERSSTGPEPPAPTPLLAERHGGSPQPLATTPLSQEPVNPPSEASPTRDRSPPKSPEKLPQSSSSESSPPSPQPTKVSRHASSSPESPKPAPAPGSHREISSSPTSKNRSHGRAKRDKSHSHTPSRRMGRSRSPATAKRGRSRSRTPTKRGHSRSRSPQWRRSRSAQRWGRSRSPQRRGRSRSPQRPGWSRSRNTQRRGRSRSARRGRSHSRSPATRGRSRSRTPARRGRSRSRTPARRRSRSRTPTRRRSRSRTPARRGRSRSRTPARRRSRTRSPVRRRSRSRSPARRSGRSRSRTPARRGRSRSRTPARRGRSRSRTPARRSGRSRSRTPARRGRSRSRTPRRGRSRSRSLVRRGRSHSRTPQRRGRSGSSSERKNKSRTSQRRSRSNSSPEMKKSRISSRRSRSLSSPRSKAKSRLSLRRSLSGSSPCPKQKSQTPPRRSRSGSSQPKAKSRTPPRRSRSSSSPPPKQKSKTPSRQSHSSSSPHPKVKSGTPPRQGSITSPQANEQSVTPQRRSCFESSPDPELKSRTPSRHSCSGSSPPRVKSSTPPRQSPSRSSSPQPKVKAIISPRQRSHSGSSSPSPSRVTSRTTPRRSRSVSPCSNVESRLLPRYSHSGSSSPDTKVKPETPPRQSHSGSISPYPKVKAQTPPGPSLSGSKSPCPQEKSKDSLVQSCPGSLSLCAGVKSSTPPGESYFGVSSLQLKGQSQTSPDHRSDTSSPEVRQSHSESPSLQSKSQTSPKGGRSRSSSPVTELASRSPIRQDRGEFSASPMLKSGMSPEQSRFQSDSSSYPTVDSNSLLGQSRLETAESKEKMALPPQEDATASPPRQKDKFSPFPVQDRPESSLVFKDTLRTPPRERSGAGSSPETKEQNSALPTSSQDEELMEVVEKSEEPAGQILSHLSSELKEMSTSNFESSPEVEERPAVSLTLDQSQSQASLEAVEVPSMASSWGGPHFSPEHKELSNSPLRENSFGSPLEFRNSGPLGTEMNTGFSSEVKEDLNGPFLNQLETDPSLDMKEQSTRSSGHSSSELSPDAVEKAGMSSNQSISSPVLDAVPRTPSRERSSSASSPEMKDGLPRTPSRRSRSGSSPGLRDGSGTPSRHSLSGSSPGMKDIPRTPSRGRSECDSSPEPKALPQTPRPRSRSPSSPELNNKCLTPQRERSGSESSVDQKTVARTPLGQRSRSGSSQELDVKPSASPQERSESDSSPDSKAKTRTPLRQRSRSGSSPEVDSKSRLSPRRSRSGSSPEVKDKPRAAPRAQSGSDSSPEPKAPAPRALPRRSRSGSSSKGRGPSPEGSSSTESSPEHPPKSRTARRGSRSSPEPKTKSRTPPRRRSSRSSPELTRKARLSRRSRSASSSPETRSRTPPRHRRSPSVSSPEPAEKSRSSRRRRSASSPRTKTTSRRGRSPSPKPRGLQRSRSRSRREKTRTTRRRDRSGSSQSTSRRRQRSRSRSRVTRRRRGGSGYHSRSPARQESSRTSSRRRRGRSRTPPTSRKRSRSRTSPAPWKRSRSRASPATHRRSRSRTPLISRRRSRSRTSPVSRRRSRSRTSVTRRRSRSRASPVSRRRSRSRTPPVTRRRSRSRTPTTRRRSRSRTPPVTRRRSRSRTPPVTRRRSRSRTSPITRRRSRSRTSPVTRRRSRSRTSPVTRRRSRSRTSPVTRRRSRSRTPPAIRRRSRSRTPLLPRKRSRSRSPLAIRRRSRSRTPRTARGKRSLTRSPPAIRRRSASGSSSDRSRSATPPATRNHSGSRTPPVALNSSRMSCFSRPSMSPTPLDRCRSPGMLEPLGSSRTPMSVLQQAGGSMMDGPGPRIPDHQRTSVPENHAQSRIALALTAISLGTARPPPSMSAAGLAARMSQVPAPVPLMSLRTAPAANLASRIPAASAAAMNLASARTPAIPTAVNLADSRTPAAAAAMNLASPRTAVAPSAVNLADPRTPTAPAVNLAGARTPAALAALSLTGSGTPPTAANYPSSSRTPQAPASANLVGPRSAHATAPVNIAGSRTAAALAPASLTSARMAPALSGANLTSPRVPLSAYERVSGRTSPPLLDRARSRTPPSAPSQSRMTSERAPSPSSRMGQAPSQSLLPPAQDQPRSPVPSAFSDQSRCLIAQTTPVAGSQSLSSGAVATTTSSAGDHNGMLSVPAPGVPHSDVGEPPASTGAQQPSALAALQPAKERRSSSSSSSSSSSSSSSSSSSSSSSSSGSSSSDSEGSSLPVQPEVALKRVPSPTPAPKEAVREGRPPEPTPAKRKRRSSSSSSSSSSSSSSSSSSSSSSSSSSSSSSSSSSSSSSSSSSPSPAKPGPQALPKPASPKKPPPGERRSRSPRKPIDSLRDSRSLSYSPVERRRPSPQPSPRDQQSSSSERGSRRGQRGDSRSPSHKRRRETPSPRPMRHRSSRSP
inactive: [5] -0.005 | [3] -0.015 | [1] 0 | [2] 0.05 | [4] 0.037

SMARCB1 (UniProt Q12824)
inactive: [3] 0.057 | [1] -0.041 | [2] 0.015 | [4] 0.18

SRSF9 (UniProt Q13242)
inactive: [5] 0.045 | [3] -0.452 | [1] -0.38 | [4] 0.041

STK39 (UniProt Q9UEW8)
inactive: [5] -0.105 | [3] -0.015 | [1] 0.034 | [2] -0.026 | [4] -0.029

TAF6L (UniProt Q9Y6J9)
inactive: [3] -0.209 | [2] 0.048 | [4] 0.073

SNX2 isoform 2 (UniProt O60749)
inactive: [5] 0.092 | [3] 0.217 | [1] 0.094 | [4] 0.066

SURF2 (UniProt Q15527)
UniProt Q15527, sequence (Q15527 whole entry, looked up): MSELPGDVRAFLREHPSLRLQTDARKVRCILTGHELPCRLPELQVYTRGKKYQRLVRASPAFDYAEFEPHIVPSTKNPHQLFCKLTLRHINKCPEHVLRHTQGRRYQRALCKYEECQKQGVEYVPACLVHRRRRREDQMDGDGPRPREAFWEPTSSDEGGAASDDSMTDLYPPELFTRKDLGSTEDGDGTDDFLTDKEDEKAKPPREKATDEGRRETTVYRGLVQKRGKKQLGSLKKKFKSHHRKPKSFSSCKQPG
inactive: [5] 0.056 | [3] -0.018 | [1] 0.033 | [2] -0.047 | [4] -0.044

SRFBP1 (UniProt Q8NEF9)
inactive: [5] 0.011 | [3] -0.14 | [2] 0.048 | [4] -0.013

SUPT5H isoform 2 (UniProt O00267)
inactive: [1] -0.015

TAMM41 isoform 3 (UniProt Q96BW9)
UniProt Q96BW9, sequence (Q96BW9 whole entry, looked up): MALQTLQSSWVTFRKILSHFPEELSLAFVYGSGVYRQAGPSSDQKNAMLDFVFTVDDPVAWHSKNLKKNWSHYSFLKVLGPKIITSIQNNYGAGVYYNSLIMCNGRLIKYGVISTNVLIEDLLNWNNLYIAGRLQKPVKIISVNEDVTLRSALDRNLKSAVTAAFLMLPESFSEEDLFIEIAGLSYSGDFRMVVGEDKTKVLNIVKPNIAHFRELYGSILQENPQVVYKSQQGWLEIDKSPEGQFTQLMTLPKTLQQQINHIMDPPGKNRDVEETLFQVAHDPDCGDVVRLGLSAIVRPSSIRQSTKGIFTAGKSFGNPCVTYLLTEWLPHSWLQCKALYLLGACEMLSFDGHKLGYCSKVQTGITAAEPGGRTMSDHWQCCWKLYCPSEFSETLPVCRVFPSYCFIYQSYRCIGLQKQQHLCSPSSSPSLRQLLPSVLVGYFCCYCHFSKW
inactive: [5] -0.012 | [3] 0.1 | [1] 0.09 | [2] -0.06 | [4] 0.001

SPAG9 isoform 4 (UniProt O60271)
UniProt O60271, sequence (O60271 whole entry, looked up): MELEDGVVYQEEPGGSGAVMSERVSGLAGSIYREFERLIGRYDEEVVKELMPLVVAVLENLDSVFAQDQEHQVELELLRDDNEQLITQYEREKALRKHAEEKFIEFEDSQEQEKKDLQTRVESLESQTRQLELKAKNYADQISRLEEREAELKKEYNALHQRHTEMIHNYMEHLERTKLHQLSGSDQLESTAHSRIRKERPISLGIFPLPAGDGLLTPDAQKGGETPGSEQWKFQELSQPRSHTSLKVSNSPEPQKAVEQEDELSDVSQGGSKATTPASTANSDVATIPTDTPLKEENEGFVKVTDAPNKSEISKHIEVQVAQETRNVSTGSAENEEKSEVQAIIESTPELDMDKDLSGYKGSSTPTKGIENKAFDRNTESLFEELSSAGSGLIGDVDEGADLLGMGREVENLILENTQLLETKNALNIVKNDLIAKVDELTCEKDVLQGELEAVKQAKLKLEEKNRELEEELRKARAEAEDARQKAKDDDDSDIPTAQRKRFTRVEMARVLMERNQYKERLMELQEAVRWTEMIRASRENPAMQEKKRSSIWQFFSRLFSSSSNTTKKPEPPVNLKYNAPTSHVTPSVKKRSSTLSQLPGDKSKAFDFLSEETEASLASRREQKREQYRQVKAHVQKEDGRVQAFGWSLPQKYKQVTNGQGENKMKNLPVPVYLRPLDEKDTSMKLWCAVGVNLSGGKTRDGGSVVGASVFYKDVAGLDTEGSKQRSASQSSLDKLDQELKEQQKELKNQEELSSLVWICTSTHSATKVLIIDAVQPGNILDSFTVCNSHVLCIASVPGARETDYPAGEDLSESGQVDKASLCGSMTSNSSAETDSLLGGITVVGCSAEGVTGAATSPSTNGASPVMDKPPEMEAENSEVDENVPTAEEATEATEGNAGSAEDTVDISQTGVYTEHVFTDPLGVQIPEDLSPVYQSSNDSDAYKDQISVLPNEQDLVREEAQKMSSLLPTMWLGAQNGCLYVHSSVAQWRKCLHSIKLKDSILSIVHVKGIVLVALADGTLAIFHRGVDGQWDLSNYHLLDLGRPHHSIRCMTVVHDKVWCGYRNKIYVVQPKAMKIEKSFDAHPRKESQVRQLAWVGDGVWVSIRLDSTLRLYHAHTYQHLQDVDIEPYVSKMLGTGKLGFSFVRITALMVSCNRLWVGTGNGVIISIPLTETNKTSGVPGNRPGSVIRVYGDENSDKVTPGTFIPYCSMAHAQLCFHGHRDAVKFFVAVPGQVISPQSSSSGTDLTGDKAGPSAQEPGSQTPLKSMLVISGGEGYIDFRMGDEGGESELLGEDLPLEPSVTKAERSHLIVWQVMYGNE
inactive: [5] 0.15 | [3] 0.006 | [1] -0.048 | [2] 0.028 | [4] 0.025
